TEAD-YAP inh – TEAD-YAP interaction inhibition | HEK-TIYL cells, TEAD-Gal4/YAP UAS-luciferase luminescence | inhibition, % at 9.12 µM | AID 1259422 | 640,000 tested, 1.4% active; in the data active means inhibition above about 32%
FBW7 act – human FBW7 E3 ligase activation, primary screen. Q969H0. AlphaScreen FBW7–phospho-cyclin E peptide binding, activator screen. normalized activity (activation), % at 26.1 µM. 650,000 tested, 0.13% active; in the data active means normalized activity above about 1.9%;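 further: purified mutant Fbw7 with reduced substrate affinity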
GPR151 ag – activators of human GPR151; PathHunter beta-arrestin GPR151 cells, luminescence; activation, % at 11.2 µM; 650,000 tested, 1% active; in the data active means activation above about 4.9%
MITF primary – human MITF inhibition, primary screen; inhibition, % at 2.6 µM; O75030; 650,000 tested, 0.91% active; AID 1259374; AlphaScreen MITF homodimerization, bead proximity signal; in the data active means inhibition above about 50%
Target sequence (O75030 whole entry, looked up): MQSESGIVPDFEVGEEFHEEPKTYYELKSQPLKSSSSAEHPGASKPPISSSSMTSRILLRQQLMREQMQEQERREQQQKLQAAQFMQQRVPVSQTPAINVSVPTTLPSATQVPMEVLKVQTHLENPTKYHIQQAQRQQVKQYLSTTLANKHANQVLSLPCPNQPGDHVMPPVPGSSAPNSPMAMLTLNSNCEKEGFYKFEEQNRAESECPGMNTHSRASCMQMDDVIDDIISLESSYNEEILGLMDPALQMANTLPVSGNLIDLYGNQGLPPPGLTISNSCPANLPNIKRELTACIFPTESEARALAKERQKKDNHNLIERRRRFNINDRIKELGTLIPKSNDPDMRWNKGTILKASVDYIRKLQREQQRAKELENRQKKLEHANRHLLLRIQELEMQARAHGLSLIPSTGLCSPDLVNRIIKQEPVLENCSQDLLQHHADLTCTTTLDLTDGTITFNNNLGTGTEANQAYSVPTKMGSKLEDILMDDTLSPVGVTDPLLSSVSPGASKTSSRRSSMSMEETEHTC
Numbers stand for hits; 0 = inactive. Rows were chosen to be rich in hits. Some 3.5% of all compounds tested hit in one or more screens of this group.

SMILES | TEAD-YAP inh | FBW7 act | GPR151 ag | MITF primary
C[C@@H]1CN(C(=O)Nc2cccc(Nc3nccc(-c4ccc(N5CCC(O)CC5)c(C#N)c4)n3)c2)C[C@H](C)O1 | 39.8 | 0 | 0 | 0
Cn1nnc(-c2ccc(Nc3nccc(-c4cc(C#N)cc(N5CCCC(O)C5)c4)n3)cc2)n1 (stereo not given) | 63 | 0 | 0 | 0
CC1=C(C(=O)OC2CCCCC2)C(c2cccc([N+](=O)[O-])c2)NC(=O)N1 (stereo not given) | 0 | 0 | 0 | 0
CC(C)(C)c1ccc(C(=O)Nc2cccc3c(=O)[nH][nH]c(=O)c23)cc1 | 76 | 0 | 0 | 0
COc1ccc(O)c(/C=N/NC(=O)CNc2cccc(C)c2)c1 | 0 | 0 | 0 | 0
COc1ccccc1/C=N/NC(=S)Nc1ccccc1OC | 46 | 0 | 0 | 0
Cc1cc(NC(=O)c2ccccc2)ccc1O | 73 | 0 | 0 | 0
CCOC(=O)C1CCCc2c1[nH]c1ccc(Cl)cc21 (stereo not given) | 39 | 0 | 0 | 0
CCN(CC)CCCn1c(-c2ccc(Br)cc2)cn2c3ccccc3nc12 | 0 | 2.2 | 0 | 0
CCCCCNc1sc(Cl)c([N+](=O)[O-])c1[N+](=O)[O-] | 65.1 | 0 | 0 | 0
O=C(c1ccc(Cn2c(=S)[nH]c3ccc(Br)cc3c2=O)cc1)N1CCCCCC1 | 0 | 0 | 0 | 0
CC(C)(C)OC(=O)N/N=C\c1cccc(/C=N/NC(=O)OC(C)(C)C)c1 | 65 | 0 | 0 | 0
O=c1c(-c2ccc(Br)cc2)coc2cc(O)cc(O)c12 | 0 | 0 | 0 | 0
CCOC(=O)c1ccc(Nc2cc(C)nc(-c3ccccc3)n2)cc1 | 40 | 0 | 0 | 0
COCc1cc(C)c2c(N)c(C(=O)c3ccc(C)cc3C)sc2n1 | 0 | 3.7 | 0 | 0
Cc1cc(C)c(N(C(=O)CCl)C(=O)C2CCCN2C(=O)CCl)c(C)c1 (stereo not given) | 32 | 0 | 0 | 0
CCc1ccc(-c2nc(CSCC(=O)N3CCN(c4ccccn4)CC3)c(C)o2)cc1 | 35 | 0 | 0 | 0
C1=NC2(CCCC2)Cc2c1ccc1ccccc21 | 32 | 0 | 0 | 0
COc1ccc(/C(C)=N/NC(=S)NCCc2ccccc2)c(O)c1 | 0 | 0 | 0 | 87.3
CC1CCCCN1C(=O)Nc1cn(C)c(=O)c2ccccc12 (stereo not given) | 0 | 0 | 0 | 0
O=C(Nc1ccc2[nH]ncc2c1)c1ccc(OC2CCN(Cc3ccccc3)CC2)nc1 | 44 | 0 | 0 | 0
COc1ccc(CN2CCN(Cc3ccc(C(F)(F)F)cc3)CC2)cc1OC | 0 | 0 | 0 | 0
COc1ccc2nc(NC(=O)c3ccoc3C)sc2c1 | 59 | 0 | 0 | 0
O=C(CCCC(=O)N(CC(=O)NC1CCCCC1)Cc1ccccc1)Nc1ccccn1 | 0 | 0 | 0 | 0
COc1cc2nc(C)n(C(=S)S)c2cc1OC | 56 | 0 | 0 | 0
SMILES | TEAD-YAP inh | FBW7 act | GPR151 ag | MITF primary
CC(=O)Nc1cccc(NC(=O)c2cc3ccccc3oc2=O)c1 | 46 | 0 | 0 | 0
COc1ccc(CN2CC3=C(C2=O)C(c2ccccc2)NC(=O)N3)cc1 (stereo not given) | 0 | 0 | 0 | 0
O=C1NC2(CCN(C(=O)c3nccc4ccccc34)CC2)Nc2ccc(Cl)cc21 | 77.6 | 0 | 0 | 0
Cc1cccc(NC(=O)c2ccc(CN3CCc4ccccc4C3)cc2)c1 | 36 | 0 | 0 | 0
O=C(Nc1ccncc1)C1(c2cccs2)CCOCC1 | 0 | 0 | 0 | 0
COc1ccc(C(=O)Nc2ccc(-c3cn4ccsc4n3)cc2)c(OC)c1 | 0 | 2.0 | 0 | 0
CNC(=O)C(=O)NCC1OCCCN1S(=O)(=O)c1ccc(F)c(C)c1 (stereo not given) | 0 | 0 | 0 | 0
Cc1ccc(NC(=O)c2cccc3[nH]ncc23)cc1Cl | 0 | 0 | 0 | 0
O=C(Nc1cccc(O)c1)c1cc(C2CC2)on1 | 84 | 0 | 0 | 0
CC(C)c1ccc(NC(=O)CCS(=O)(=O)c2cc3c(cc2Cl)NC(=O)CO3)cc1 | 0 | 0 | 0 | 0
CCCCn1c(=S)[nH]c2ccccc21 | 0 | 2.0 | 0 | 0
O=C1CC(c2cc(Br)ccc2F)c2ccc3ccccc3c2N1 (stereo not given) | 0 | 0 | 0 | 0
Cc1ccc(OCC(=O)Nc2ccc(Br)c(C)c2)c([N+](=O)[O-])n1 | 0 | 0 | 0 | 0
CN(C)CCCn1c(SCC(N)=O)nnc1-c1ccncc1 | 0 | 0 | 0 | 0
CCOC(=O)c1ccc(NC(=O)CC2C(=O)N(CC)C(=S)N2Cc2cccnc2)cc1 (stereo not given) | 0 | 0 | 0 | 0
Clc1ccccc1Nc1ncnc2ccc(Br)cc12 | 0 | 0 | 0 | 0
COc1ccc(/C=N/NC(=O)CNc2ccc(Cl)cc2Br)cc1 | 0 | 0 | 0 | 0
Cc1ccccc1OCC(=O)OCC(=O)c1cccc([N+](=O)[O-])c1 | 0 | 0 | 0 | 0
CNC(=O)c1ccc2c(c1)N=C(C)c1c(C)ccc(C)c1S2 | 48 | 0 | 0 | 0
Cc1c(Cc2ccccc2)c(N2CCN(Cc3ccccc3)CC2)n2c(nc3ccccc32)c1C#N | 0 | 2.0 | 0 | 0
CC(=O)c1cccc(OCCCN2CCCCC2)c1 | 0 | 0 | 0 | 0
O=C(Nc1ccc(S(=O)(=O)NCCc2ccccc2)cc1)c1ccc([N+](=O)[O-])cc1 | 31.9 | 0 | 0 | 0
COc1ccc(C(=O)Nn2c(SCC(=O)NCCc3ccccc3)nc3ccccc3c2=O)cc1 | 71 | 0 | 0 | 0
COc1cccc(N2CC(NC(=O)N3CCN(c4ccc(C(C)=O)cc4)CC3)CC2=O)c1 (stereo not given) | 0 | 0 | 0 | 0
CCOC(=O)c1c(C)oc2ccc(N(C(=O)c3ccncc3)S(=O)(=O)c3ccc(C)cc3)cc12 | 48 | 0 | 0 | 0
SMILES | TEAD-YAP inh | FBW7 act | GPR151 ag | MITF primary
COC(CNC(=O)c1cnn2c(C)c(Cc3c(C)cc(C)cc3C)c(C)nc12)OC | 50 | 0 | 0 | 0
COc1ccc(-c2oc3ncnc(N)c3c2-c2ccccc2)cc1 | 0 | 0 | 0 | 0
CCn1c(=O)cc(OCC(=O)N2CCN(c3cc(C)ccc3C)CC2)c2ccccc21 | 0 | 0 | 0 | 0
CCC(=O)NC(c1ccc2c(c1)OCO2)c1cc(Cl)c2cccnc2c1O (stereo not given) | 0 | 0 | 0 | 0
Cc1cccc(N2C(=O)CC(Nc3ccc(F)cc3)C2=O)c1 (stereo not given) | 0 | 0 | 0 | 0
CCOC(=O)Cc1nnc2c(Nc3cc(C)ccc3C)nc3nonc3n12 | 0 | 0 | 0 | 0
CCc1ccc(-n2c(=S)sc3c(=O)n(-c4ccc(C)cc4)c(SC)nc32)cc1 | 0 | 0 | 0 | 0
CC1=NOC(=O)/C1=C/c1ccc(O)cc1O | 0 | 0 | 0 | 53
Cc1ccc(CSc2n[nH]c(N)n2)cc1 | 0 | 0 | 0 | 0
Cc1ccc(C(=O)Nc2ccc(NC(=O)C(F)(F)F)cc2)cc1 | 55.6 | 0 | 0 | 0
Nc1nc(SCC(=O)NC2CCCCCCC2)n[nH]1 | 0 | 0 | 0 | 0
CCOC(=O)c1[nH]c(C)c(CN(C(C)=O)c2ccc(OCC)cc2)c1C | 52 | 0 | 0 | 0
COc1ccc(/C=C(\C#N)c2ccccc2)c(OC)c1 | 32.5 | 0 | 0 | 0
O=C1c2cccc3c(O)ccc(c23)C(=O)N1Cc1ccco1 | 0 | 0 | 0 | 0
CNC(=O)c1ccccc1Nc1cc(Nc2ncccc2C)ncc1C(F)(F)F | 40 | 0 | 0 | 0
O=S(=O)(c1ccccc1)n1c(SCc2ccc(C(F)(F)F)cc2)nc2ccccc21 | 0 | 0 | 0 | 0
CCn1c2ccccc2c2cc(CN3CCN(Cc4ccc(OC)c(OC)c4OC)CC3)ccc21 | 0 | 0 | 0 | 0

Screening data (PubChem)
